Data: PubChem BioAssay AID1259415 (National Center for Advancing Translational Sciences (NCATS), 2018)
Hit rate of the full screen: of about 410,000 compounds, about 18,000 (4.4%) were called active. Not shown: some 7% with an inconclusive outcome. Many of the other results were omitted from the sample, so actives are more common in it than they were. Values without a mark were called inactive. Rule as the data show it: active = activity change below about -60%; inconclusive = no clear call, values can overlap the other calls; inactive = above about -39%.

Test: qHTS Assay for inhibitors of the human cytomegalovirus (HCMV)
Details: HFF cells, HCMV-luciferase reporter, 72 h; at 57.5 µM; active compounds read low
Method in brief: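 Luciferase read-out from HCMV-luciferase-infected HFFs (MOI 1 PFU/cell) 72 h post infection at 37C; compounds added after 16 h cell attachment; activity normalized between buffer-only basal and Salinomycin (10uM) inhibitor controls.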
% is scaled to controls: 0 for no effect and ±100 for the full control effect.

| SMILES | activity change, negative = inhibition |
| --- | --- |
| CC(=O)Nc1ccc(NC(=O)c2cc3sccc3n2Cc2ccc(F)cc2)cc1 | -10% |
| CCCNC(=S)N1CCC(NC(=O)C23CC4CC(CC(C4)C2)C3)CC1 | 20% |
| N#Cc1nc(/C=C/c2ccc(F)cc2)oc1NCc1ccc(F)cc1 | -13.8% |
| CCCNC(=O)c1onc(CSc2ccc(F)cc2)c1C(=O)NC(C)C | -14.5% |
| CCC(=O)Nc1cccc(-c2nc3cc(C)ccc3o2)c1 | 103% |
| COC(=O)c1c(NC(=O)c2cc(=O)c3c(C)cc(C)cc3o2)sc2c1CCCC2 | 17.7% |
| O=C(Nc1ccc(OC(F)(F)F)cc1)c1cc2c(=O)n3ccccc3nc2s1 | -5.91% |
| Cc1ccccc1CNC(=O)C(=O)NCC(c1cccs1)S(=O)(=O)c1cccs1 (stereo unspecified) | -7.75% |
| COc1ccc(N(CC(=O)NCCc2ccc(Cl)cc2)S(=O)(=O)c2c(C)nn(C)c2C)cc1 | -14.4% |
| Nc1ncnc(Nc2cccc(Cl)c2Cl)n1 | 8.97% |
| CCc1ccc(CCC(=O)Nc2ccc(S(N)(=O)=O)cc2)o1 | -16.8% |
| CCc1nn(CCCC(=O)NCc2ccccc2OC)c(=O)c2cc3occc3n12 | 0.686% |
| COc1ccc(NC(=O)CSc2ncnc3[nH]ncc23)cc1 | -2.36% |
| CN1c2ccc(Cl)cc2-c2nc(SCC(=O)Nc3cc(F)ccc3F)ncc2S1(=O)=O | -32.3% |
| CC1=C(C(=O)OCC(C)C)C(c2ccc(OCc3ccccc3)cc2)N2C(=O)CCSC2=N1 (stereo unspecified) | 14.9% |
| CCOCCc1nn2c(=O)cc(COC(=O)CNC(=O)c3ccc(C(C)(C)C)cc3)nc2s1 | -3.83% |
| O=C(CCC(=O)N/N=C/c1ccc(Br)o1)N/N=C/c1ccc(Br)o1 | -61.8% (active) |
| COc1ccc(CCNC(=O)c2nnc(CS(=O)(=O)c3ccccc3)o2)cc1OC | -33.4% |
| Cc1ccc(S(=O)(=O)N2C[C@@H]3CCCC[C@@H]3[C@@H](C)[C@H]2c2cn(Cc3ccccc3)c3ccc(F)cc23)cc1 | -65.2% (active) |
| CCC1=Nc2cc(C(=O)NCCCOC(C)C)ccc2Sc2ccc(C)cc21 | -62.8% (active) |
| CC1(C(=O)OCC(=O)Nc2ncc(Cl)cc2Cl)CC1(Cl)Cl (stereo unspecified) | -27.2% |
| CCCCSc1ncnc2c1sc1nc(N3CCOCC3)c3c(c12)CCCC3 | 1.23% |

| SMILES | activity change, negative = inhibition |
| --- | --- |
| Cn1c(N)c(C(=O)COC(=O)c2cnc(Cl)c(Cl)c2)c(=O)n(C)c1=O | -99.9% (active) |
| COc1ccc(C2c3ccc(O)cc3Oc3ncn(CCCO)c(=N)c32)cc1OC (stereo unspecified) | 0% |
| CCOC(=O)[C@H]1[C@H]2COc3ccc(Br)cc3[C@@H]2N2C(=O)CN(C)C(=O)[C@@]12C | 4.78% |
| COc1ccc(C2C(=O)N(C3CCCCC3)CC(=O)N2Cc2ccccc2Cl)cc1OC (stereo unspecified) | -0.212% |
| CCOC(=O)c1c(-c2ccc(C)cc2C)csc1NC(=O)CSc1nnnn1C | -95.4% (active) |
| CCCCCCCCCCCCn1ccc(=N)cc1 | -96.6% (active) |
| CCCSC1=C(C#N)C(c2ccccc2C)C(C(=O)OC)C(=O)N1 (stereo unspecified) | -10.3% |
| COc1cc(-n2c(C)nc3cc(C(=O)NCc4ccco4)ccc32)cc(OC)c1OC | 17.2% |
| CCC(=O)N1CCc2cc(Br)cc(S(=O)(=O)CCC(=O)NCCc3ccc(OC)c(OC)c3)c21 | 7.78% |
| CNc1ccc(-c2nc(-c3ccccc3C)no2)cc1[N+](=O)[O-] | 63.3% |
| O=C(O)c1cc(S(=O)(=O)N(Cc2ccccc2)c2ccccc2)ccc1Cl | -27.4% |
| Cc1ccc(C)c(NC(=O)Cn2ccn(-c3ccc(F)cc3)c(=O)c2=O)c1 | -35.9% |
| COc1cc(OC)cc(-c2c(C#Cc3ccsc3)c3cc(-c4ccc(SC)cc4)ccc3n2C)c1 | -6.32% |
| Cc1ccc(NC(=O)c2cn3c4c(ccc(Cl)c4c2=O)OC(C)C3)cc1C (stereo unspecified) | 0.532% |
| CCOC(=O)N1CCN(C(=O)COCc2cc(-c3ccc4c(c3)OCO4)on2)CC1 | -33.7% |
| COc1ccc(CCC(=O)NCc2ccc3c(c2)CCN3C(=O)c2ccc(F)cc2)cc1 | 15.1% |
| COc1ccc(Cn2ccn(Cc3cccc(OC)c3)c(=O)c2=O)cc1 | 6.59% |
| Cc1[nH]c2ccccc2c1C(=O)CN1CCCC(C)C1 (stereo unspecified) | 64% |
| N#C/C(=C\c1ccccc1F)c1nc2ccccc2c(=O)[nH]1 | -22.3% |
| CC(C)(C)c1ccc(C(=O)NCC(c2ccc(Cl)cc2)N2CCOCC2)cc1 (stereo unspecified) | -1.98% |
| CCCNS(=O)(=O)c1ccc(CCC(=O)N2CCCC2)cc1 | -28.5% |
| CCOc1ccc(N(Cc2ccccc2)C(=O)c2nc(SCC)ncc2Cl)cc1 | -68.2% (active) |

| SMILES | activity change, negative = inhibition |
| --- | --- |
| O=C(Nc1ccc(Br)cc1)c1cc2nc(-c3ccccc3)cc(-c3ccccc3)n2n1 | 22.2% |
| C=CCNC(=O)COc1coc(CN2CCN(Cc3ccccc3)CC2)cc1=O | -9% |
| Cc1ccccc1OCCC(=O)Nc1c(C)n(C)n(-c2ccccc2)c1=O | -31.3% |
| CCOC(=O)c1c(C)n(S(=O)(=O)c2ccc(C)cc2C)c2ccc(NS(=O)(=O)c3ccc(C)cc3C)cc12 | 37% |
| O=C(COc1ccc(Cl)cc1)N(Cc1ccco1)Cc1ccco1 | -22.5% |
| CN1CCN(S(=O)(=O)c2ccc(N3CCN(c4ccccc4O)CC3)c([N+](=O)[O-])c2)CC1 | -9.97% |
| Cn1cnnc1SCC(=O)NNC(=O)COc1ccc(Br)cc1 | -26.5% |
| Cc1ccc(-n2c(SCC(=O)N3CCC(C(=O)O)CC3)nc3ccccc3c2=O)cc1C | 6.85% |
| CCOC(=O)c1c(NC(=O)COc2cc(C)ccc2C(C)C)sc(C)c1C | 12.8% |
| Cc1oc2c(c1C(=O)Nc1ccc(F)c(F)c1)C1=NCCN1C=N2 | -2.2% |
| CCOc1cccc(NC(=O)c2ccc(F)c(S(=O)(=O)N(CC)c3cccc(C)c3)c2)c1 | -33.3% |
| CCOC(=O)C1=C(c2ccccc2)Nc2ncnn2C1c1ccc(Cl)cc1 (stereo unspecified) | -113% (active) |
| COc1ccc(CCNC(=O)c2ccc(CS(=O)(=O)c3ccc(Br)cc3)o2)cc1OC | -92.4% (active) |
| CCOc1ccc2[nH]c3nc(SCC(=O)NC4CCCC4)nnc3c2c1 | -31.8% |
| CCOc1ccc(-c2nonc2NC(=O)c2oc3ccc(C)cc3c2C)cc1OCC | 5.37% |
| CCOc1ccccc1CNCc1c(C(=O)O)c(C)n(Cc2ccc(C)cc2)c1C | 2.89% |
| COc1ccc(NC(=O)CCNS(=O)(=O)c2ccc3c(c2)CCCC(=O)N3)cc1Cl | -20.5% |
| CC1(C(=O)NS(=O)(=O)c2ccccc2)CCN1C(=O)C/C=C/c1ccccc1 (stereo unspecified) | 19.5% |
| O=C(NCc1ccc(Cl)cc1)c1ccc2c(c1)nnn2C1CCCC1 | -1.14% |
| CCOc1ccc2ccccc2c1/C=N/NC(=O)c1c(C)cc(C)[nH]c1=O | -32.4% |
| COc1cc2c(cc1OC)C(c1ccccc1Br)NC(=O)C2 (stereo unspecified) | -67.4% (active) |
| CCC(=O)N1CCc2cc(S(=O)(=O)NC(Cc3ccccc3)C(=O)NCc3ccc(C)cc3)ccc21 (stereo unspecified) | 5.04% |

| SMILES | activity change, negative = inhibition |
| --- | --- |
| O=C(CSCc1cnn(-c2ccccc2)c1-n1cccc1)NCc1ccc(Cl)cc1 | -3.89% |
| CCCCN=C(N)/C(C(=O)OCC)=C(\O)c1ccc(OC)cc1 | -26.4% |
| COC1=CCC2([N+](=O)[O-])CN(CC(=O)O)CC1([N+](=O)[O-])C2 (stereo unspecified) | -16.1% |
| CC1C(=O)N(Cc2ccccc2)c2ccccc2N1C(=O)c1ccccc1 (stereo unspecified) | -73.6% (active) |
| NC(=O)c1ccc(NC(=O)COC(=O)c2c3c(nc4ccccc24)/C(=C\c2ccc4c(c2)OCO4)CCC3)cc1 | -90.6% (active) |
| COc1cccc(OCCOc2cccc(/C=N/n3cnnc3)c2)c1 | 27% |
| COc1ccc(C2N=C(N)N=C(N)N2c2ccccc2)cc1OC (stereo unspecified) | 14% |
| Cc1ccc(C)c(N2CCN(C(=O)Cc3c(C(=O)O)c(C)cn3C)CC2)c1 | 7.89% |
| Cc1ccc(NC(=O)CN2CCCCC2)c2c1CC(C)(C)O2 | -63% (active) |
| CCCCNC(=O)CSc1nc2cc3c(cc2c(=O)n1CCCCCC(=O)NCc1ccc2c(c1)OCO2)OCO3 | 25.2% |
| CCCOc1ccc(N2CC(C(=O)Nc3ccccn3)CC2=O)cc1 (stereo unspecified) | 6.17% |
| O=C(Nc1cccc(-c2cscn2)c1)C1CCN(Cc2ccsc2)CC1 | -33.6% |
| Cc1nnc(NC(=O)CSc2nc3c([nH]c4ccccc43)c(=O)n2-c2cccc(Cl)c2)s1 | -12.8% |
| CC(=NNC(=O)c1ccncc1)c1ccc(Cl)c(Cl)c1 | -31% |
| O=C(Cn1c(=O)n(-c2ccc(F)cc2)c(=O)c2sc3ccccc3c21)NC1CCCC1 | -5.96% |
| CC(C)(C)OC(=O)N1CCC(c2c(C(=O)N3CCc4ccccc4C3)cnn2-c2ccc(F)cc2)CC1 | 6.95% |
| CCOC(=O)c1ccc(NC(=O)CC2C(=O)N(c3cccc(OC)c3)C(=O)N2C2CCCCC2)cc1 (stereo unspecified) | -1.63% |
| CCOc1ccc(-c2cn(S(=O)(=O)c3cccc4nsnc34)nc2N)cc1 | -29.7% |
| S=c1[nH]nc2c3c4c(sc3ncn12)CCCC4 | -26.7% |
| Cn1cnnc1Sc1ccc(CN2CCN(C3CCCC3)C(CCO)C2)o1 (stereo unspecified) | -68.7% (active) |
